Results taken from PubChem BioAssay (NCATS).
Records with an inconclusive call do not appear. Active and inactive are the calls of the source. The call rests on the fitted dose curve; in most records, active means well fitted inhibition curve with a large enough effect; inconclusive means small, poorly fitted or top-dose-only effect; inactive means flat fitted curve, though single readings scatter.

These compounds were tested on TAB113 (assay: qHTS profiling for inhibitors of Plasmodium falciparum proliferation (AID 504749; further: nearly all actives have a fitted effect of over 60% in size;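 on activity, negative = inhibition: 0% = DMSO vehicle and full inhibition = artemisinin control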)). Settings: P. falciparum in erythrocytes, SYBR Green DNA, 72 h; series mostly up to 28.7 µM; activity, negative = inhibition: at the top concentration.
Procedure, shortened: (§1)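 Quantitative HTS: compounds pinned into medium, infected erythrocytes added (0.3% parasitemia, 2.5% hematocrit), 72 h culture at 37 C under 5% CO2. Saponin/Triton lysis with SYBR Green I, overnight RT, then fluorescence read.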
Potency means the concentration at half of the fitted maximal effect.

| Structure (SMILES) | activity, negative = inhibition | Potency |
| --- | --- | --- |
| CC(=O)Nc1ccc(OC(C)=O)cc1 | 6.35% (inactive) |  |
| CC(C)(C)c1ccc2c(S(=O)(=O)O)c(C(C)(C)C)ccc2c1 | 10.3% (inactive) |  |
| CCCCCCCCCCCCOCCCN | 15.6% (inactive) |  |
| COC(=O)C(CN)c1c[nH]c2ccc(OC)cc12 (stereo not drawn) | 17.1% (inactive) |  |
| CC1(C)S[C@@H]2[C@H](NC(=O)C3(N)CCCCC3)C(=O)N2[C@H]1C(=O)O | 11.3% (inactive) |  |
| FC(F)(F)C(F)(F)C(F)(F)C(F)(F)C(F)(F)C(F)(F)F | -1.47% (inactive) |  |
| CCCCO | 2.99% (inactive) |  |
| CCOC(=O)c1c[nH]c2cc(OCC(C)C)c(OCC(C)C)cc2c1=O |  | 0.112 µM (active) |
| CCN(CC)CCOc1ccc2nc(N(C)C)sc2c1 | -11.2% (inactive) |  |
| OCl | 4.96% (inactive) |  |
| COC(=O)CC[C@H](N)C(=O)O | 6.98% (inactive) |  |
| COc1cc(S(C)=O)ccc1-c1nc2ncccc2[nH]1 (stereo not drawn) | 1.45% (inactive) |  |
| O=C(O)Cc1nn(Cc2ccc(Br)cc2F)c(=O)c2ccccc12 | -1.88% (inactive) |  |
| O=C(O)/C=C/c1ccccc1 | 8.99% (inactive) |  |
| Cc1cccc(C)c1NC(=O)NC1=CCCN1C | 1.18% (inactive) |  |
| NCC[C@H](O)C(=O)N[C@@H]1C[C@H](N)[C@@H](O[C@H]2O[C@H](CN)[C@@H](O)[C@H](O)[C@H]2O)[C@H](O)[C@H]1O[C@H]1O[C@H](CO)[C@@H](O)[C@H](N)[C@H]1O | 9.32% (inactive) |  |
| CC1=CC(=O)NS(=O)(=O)O1 | 12.4% (inactive) |  |
| O=C(O)[C@H]1C(=CCO)O[C@H]2CC(=O)N12 | 1.78% (inactive) |  |
| CCC(Cc1c(I)cc(I)c(O)c1I)C(=O)O (stereo not drawn) | -7.67% (inactive) |  |
| CCCCC[C@H](O)/C=C/[C@@H]1[C@H]2C/C(=C/CCCC(=O)O)O[C@H]2C[C@H]1O | 12.6% (inactive) |  |

| Structure (SMILES) | activity, negative = inhibition | Potency |
| --- | --- | --- |
| FCOC(C(F)(F)F)C(F)(F)F | 7.36% (inactive) |  |
| C=Cc1ccc(S(=O)(=O)O)cc1 | 15.6% (inactive) |  |
| CC12CCC(C[N+](C)(CCC[N+](C)(C)C)C1)C2(C)C (stereo not drawn) | -2.02% (inactive) |  |
| CC1CC(OC(=O)C(O)c2ccccc2)CC(C)(C)C1 (stereo not drawn) | 5.41% (inactive) |  |
| CC/C(=C(/CC)c1ccc(OP(=O)(O)O)cc1)c1ccc(OP(=O)(O)O)cc1 | 18.8% (inactive) |  |
| O=C(NNCNNC(=O)c1ccncc1)c1ccncc1 | 16.7% (inactive) |  |
| CC(C)c1ncc([N+](=O)[O-])n1C | -0.871% (inactive) |  |
| CC(C)CCC[C@@H](C)[C@H]1CC[C@H]2[C@@H]3CC[C@@H]4C[C@H](O)CC[C@]4(C)[C@H]3CC[C@]12C | 12.1% (inactive) |  |
| Cc1ccc(S(=O)(=O)NCl)cc1 | 15.6% (inactive) |  |
| CC(/C=C/C=C(\C)C(=O)O[C@@H]1O[C@H](CO[C@@H]2O[C@H](CO)[C@@H](O)[C@H](O)[C@H]2O)[C@@H](O)[C@H](O)[C@H]1O)=C\C=C\C=C(C)\C=C\C=C(/C)C(=O)O[C@@H]1O[C@H](CO[C@@H]2O[C@H](CO)[C@@H](O)[C@H](O)[C@H]2O)[C@@H](O)[C@H](O)[C@H]1O | 2.59% (inactive) |  |
| CCCCCCCCCCCCCCCCCC(=O)OCC(C)O (stereo not drawn) | 0.488% (inactive) |  |
| CC(C)(Oc1ccc(C2CCCc3ccccc32)cc1)C(=O)O (stereo not drawn) | 3.66% (inactive) |  |
| CO | 0.733% (inactive) |  |
| O=C(O)/C=C/C(=O)Nc1ccc(S(=O)(=O)Nc2nccs2)cc1 | -0.0668% (inactive) |  |
| N[C@H](CC(=O)O)C(=O)O | 18.6% (inactive) |  |
| CCCc1ccc(C(=O)O)cc1 | -4.21% (inactive) |  |
| O=S(=O)(O)CC(S)CS (stereo not drawn) | 0.796% (inactive) |  |
| O=c1[nH]c(=O)n([C@H]2C[C@H](O)[C@@H](CO)O2)cc1/C=C/Br | 3.2% (inactive) |  |
| CN[C@@H]1[C@H](O[C@H]2[C@H](O[C@H]3[C@H](O)[C@@H](O)[C@H](N=C(N)N)[C@@H](O)[C@@H]3N=C(N)N)O[C@@H](C)[C@]2(O)C=O)O[C@@H](CO)[C@H](O)[C@H]1O | 8.1% (inactive) |  |

The compounds below were run on TAB165 in the same assay as above. Settings: P. falciparum in erythrocytes, SYBR Green DNA, 72 h; series mostly up to 28.7 µM; activity, negative = inhibition: at the top concentration.
Procedure, shortened: as §1

| Structure (SMILES) | activity, negative = inhibition | Potency |
| --- | --- | --- |
| CC(=O)Nc1ccc(OC(C)=O)cc1 | 11.8% (inactive) |  |
| CC(C)(C)c1ccc2c(S(=O)(=O)O)c(C(C)(C)C)ccc2c1 | 12.1% (inactive) |  |
| CCCCCCCCCCCCOCCCN | 6.02% (inactive) |  |
| COC(=O)C(CN)c1c[nH]c2ccc(OC)cc12 (stereo not drawn) | -2.84% (inactive) |  |
| CC1(C)S[C@@H]2[C@H](NC(=O)C3(N)CCCCC3)C(=O)N2[C@H]1C(=O)O | 8.84% (inactive) |  |
| FC(F)(F)C(F)(F)C(F)(F)C(F)(F)C(F)(F)C(F)(F)F | 8.14% (inactive) |  |
| CCCCO | 2.95% (inactive) |  |
| CCOC(=O)c1c[nH]c2cc(OCC(C)C)c(OCC(C)C)cc2c1=O |  | 0.0708 µM (active) |
| CCN(CC)CCOc1ccc2nc(N(C)C)sc2c1 | -3.06% (inactive) |  |
| OCl | 3.24% (inactive) |  |
| COC(=O)CC[C@H](N)C(=O)O | 9.14% (inactive) |  |
| COc1cc(S(C)=O)ccc1-c1nc2ncccc2[nH]1 (stereo not drawn) | -0.82% (inactive) |  |
| O=C(O)Cc1nn(Cc2ccc(Br)cc2F)c(=O)c2ccccc12 | 4.11% (inactive) |  |
| O=C(O)/C=C/c1ccccc1 | 5.49% (inactive) |  |
| Cc1cccc(C)c1NC(=O)NC1=CCCN1C | 6.87% (inactive) |  |
| NCC[C@H](O)C(=O)N[C@@H]1C[C@H](N)[C@@H](O[C@H]2O[C@H](CN)[C@@H](O)[C@H](O)[C@H]2O)[C@H](O)[C@H]1O[C@H]1O[C@H](CO)[C@@H](O)[C@H](N)[C@H]1O | 0.896% (inactive) |  |
| CC1=CC(=O)NS(=O)(=O)O1 | 10.5% (inactive) |  |
| O=C(O)[C@H]1C(=CCO)O[C@H]2CC(=O)N12 | 4.05% (inactive) |  |
| CCC(Cc1c(I)cc(I)c(O)c1I)C(=O)O (stereo not drawn) | -16.8% (inactive) |  |
| CCCCC[C@H](O)/C=C/[C@@H]1[C@H]2C/C(=C/CCCC(=O)O)O[C@H]2C[C@H]1O | 2.3% (inactive) |  |

| Structure (SMILES) | activity, negative = inhibition | Potency |
| --- | --- | --- |
| FCOC(C(F)(F)F)C(F)(F)F | 14.8% (inactive) |  |
| C=Cc1ccc(S(=O)(=O)O)cc1 | -1.37% (inactive) |  |
| CC12CCC(C[N+](C)(CCC[N+](C)(C)C)C1)C2(C)C (stereo not drawn) | 8.45% (inactive) |  |
| CC1CC(OC(=O)C(O)c2ccccc2)CC(C)(C)C1 (stereo not drawn) | 0.491% (inactive) |  |
| CC/C(=C(/CC)c1ccc(OP(=O)(O)O)cc1)c1ccc(OP(=O)(O)O)cc1 | 12.1% (inactive) |  |
| O=C(NNCNNC(=O)c1ccncc1)c1ccncc1 | 15.4% (inactive) |  |
| CC(C)c1ncc([N+](=O)[O-])n1C | 13.1% (inactive) |  |
| CC(C)CCC[C@@H](C)[C@H]1CC[C@H]2[C@@H]3CC[C@@H]4C[C@H](O)CC[C@]4(C)[C@H]3CC[C@]12C | -3.14% (inactive) |  |
| Cc1ccc(S(=O)(=O)NCl)cc1 | 17.9% (inactive) |  |
| CC(/C=C/C=C(\C)C(=O)O[C@@H]1O[C@H](CO[C@@H]2O[C@H](CO)[C@@H](O)[C@H](O)[C@H]2O)[C@@H](O)[C@H](O)[C@H]1O)=C\C=C\C=C(C)\C=C\C=C(/C)C(=O)O[C@@H]1O[C@H](CO[C@@H]2O[C@H](CO)[C@@H](O)[C@H](O)[C@H]2O)[C@@H](O)[C@H](O)[C@H]1O | 4.03% (inactive) |  |
| CCCCCCCCCCCCCCCCCC(=O)OCC(C)O (stereo not drawn) | 4.06% (inactive) |  |
| CC(C)(Oc1ccc(C2CCCc3ccccc32)cc1)C(=O)O (stereo not drawn) | 1.66% (inactive) |  |
| CO | 7.95% (inactive) |  |
| O=C(O)/C=C/C(=O)Nc1ccc(S(=O)(=O)Nc2nccs2)cc1 | 3.23% (inactive) |  |
| N[C@H](CC(=O)O)C(=O)O | 9.67% (inactive) |  |
| CCCc1ccc(C(=O)O)cc1 | -1.59% (inactive) |  |
| O=S(=O)(O)CC(S)CS (stereo not drawn) | 2.56% (inactive) |  |
| O=c1[nH]c(=O)n([C@H]2C[C@H](O)[C@@H](CO)O2)cc1/C=C/Br | 10.2% (inactive) |  |
| CN[C@@H]1[C@H](O[C@H]2[C@H](O[C@H]3[C@H](O)[C@@H](O)[C@H](N=C(N)N)[C@@H](O)[C@@H]3N=C(N)N)O[C@@H](C)[C@]2(O)C=O)O[C@@H](CO)[C@H](O)[C@H]1O | -0.228% (inactive) |  |
